This note sets out measurements from PubChem BioAssay.

Unmarked numbers belong to inactive results. For part of these data: Entries with a potency or affinity are not part of this list. Calls of active or inactive are those of the source. Unless noted, no rule for the calls is given here.

Experiment [1] is described as follows: antimalarial activity against Dd2 strain (AID 2302;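 active = growth inhibition above 50% at the single 2 µM test dose, taken to imply half-maximal potency below 2 µM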;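 also: 0% = DMSO untreated growth and 100% = chloroquine plus artemisinin killed control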). The note with it: P. falciparum Dd2 in RBCs, LDH growth readout, 72 h; at 2 µM; stronger effect = higher value.
Experiment [2] is described as follows: human hepatoma cell viability loss – ATP luminescence, cytotoxicity control for P. falciparum antimalarial project, primary screen (AID 2303;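 active = inhibition above 50%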;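 also: 0% = DMSO wells and 100% = digitonin-killed cells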). To be noted: HepG2 viability, 24-48 h, at 10 µM, stronger effect = higher value.
In experiment [3] the target is L-lactate dehydrogenase (Plasmodium falciparum (isolate CDC / Honduras)) (UniProt Q27743). The experiment in a line: PfLDH activity inhibition – cell lysate, 3D7 strain, counter-screen for P. falciparum growth inhibition project (AID 2304).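 Also: 0% = vehicle and 100% = reference inhibitor.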 The note with it: P. falciparum 3D7 crude extract, LDH APAD/NBT absorbance; at 2 µM; stronger effect = higher value. (In general: A counterscreen serves to expose hits that act by an unwanted route or on another target.)

Experiment [4] in a line: inhibition of 3D7 malaria parasite growth – strain 3D7 (AID 2306).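 Also: 0% = DMSO wells and 100% = chloroquine plus artemisinin control wells.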 The note with it: P. falciparum 3D7 erythrocytic growth, LDH absorbance, 72 h; at 2 µM; stronger effect = higher value.
Experiment [5] has as its target Calcium-dependent protein kinase 1 (Plasmodium falciparum (isolate 3D7)) (UniProt P62344). The experiment in a line: PfCDPK1 kinase inhibitors, biochemical, TCAMS library (AID 1159585; cut-off not given, nearly all actives have IC50 up to about 0.98 µM;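 also: inhibitors leave more ATP so luminescence rises with inhibition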). The note with it: recombinant PfCDPK1, Kinase-Glo ATP depletion luminescence. A general note: Kinase-Glo measures the ATP left after a reaction by luminescence.
The target of experiment [6] is Plasmodium falciparum protein kinase 6 (PK6, PF3D7_1337100) (UniProt Q8IDW1). The experiment in a line: PfPK6 kinase inhibitors, biochemical, TCAMS library (AID 1159586). To be noted: recombinant PfPK6, Kinase-Glo ATP depletion luminescence.
Experiment [7] has as its target Protein kinase 7 (PK7), Plasmodium falciparum 3D7 (PF3D7_0213400) (UniProt Q7YTF7). The experiment in a line: inhibition of Plasmodium PK7 catalytic activity – biochemical, TCAMS antimalarial set, Kinase-Glo luminescence (AID 1159587). To be noted: recombinant PfPK7, Kinase-Glo ATP depletion luminescence.
For experiment [8], the target named is Calcium-dependent protein kinase 4 (Plasmodium falciparum (isolate 3D7)) (UniProt Q8IBS5). Briefly: PfCDPK4 kinase inhibitors, biochemical, TCAMS library (AID 1159588; cut-off not given, nearly all actives have IC50 up to about 0.91 µM). To be noted: recombinant PfCDPK4, Kinase-Glo ATP depletion luminescence.
Calcium-dependent protein kinase 4 (Plasmodium falciparum (isolate 3D7)), sequence (Q8IBS5 whole entry, looked up): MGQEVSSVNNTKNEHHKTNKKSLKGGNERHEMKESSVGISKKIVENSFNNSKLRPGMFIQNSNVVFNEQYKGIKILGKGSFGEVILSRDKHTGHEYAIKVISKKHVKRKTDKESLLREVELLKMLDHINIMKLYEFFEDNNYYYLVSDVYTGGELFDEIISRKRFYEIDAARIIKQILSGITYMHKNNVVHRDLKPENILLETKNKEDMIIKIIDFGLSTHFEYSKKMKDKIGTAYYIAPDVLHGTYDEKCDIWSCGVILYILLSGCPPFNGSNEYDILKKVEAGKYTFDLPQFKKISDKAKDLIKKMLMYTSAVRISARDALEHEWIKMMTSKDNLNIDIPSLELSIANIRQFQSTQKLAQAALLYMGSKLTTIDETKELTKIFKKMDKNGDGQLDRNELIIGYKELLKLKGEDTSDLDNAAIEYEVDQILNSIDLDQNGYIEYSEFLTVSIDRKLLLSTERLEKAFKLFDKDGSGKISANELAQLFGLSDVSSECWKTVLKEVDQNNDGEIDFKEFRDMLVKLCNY

Protein kinase 7 (PK7), Plasmodium falciparum 3D7 (PF3D7_0213400), sequence (Q7YTF7 1-343): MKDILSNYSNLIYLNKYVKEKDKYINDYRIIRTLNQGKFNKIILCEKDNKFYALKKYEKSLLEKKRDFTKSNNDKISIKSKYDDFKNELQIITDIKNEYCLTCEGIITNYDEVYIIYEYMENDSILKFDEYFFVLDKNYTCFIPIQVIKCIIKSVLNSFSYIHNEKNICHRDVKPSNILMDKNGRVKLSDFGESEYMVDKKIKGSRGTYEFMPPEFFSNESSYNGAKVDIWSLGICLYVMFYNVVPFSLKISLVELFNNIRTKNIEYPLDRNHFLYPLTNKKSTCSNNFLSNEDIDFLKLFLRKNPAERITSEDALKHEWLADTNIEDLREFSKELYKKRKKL
L-lactate dehydrogenase (Plasmodium falciparum (isolate CDC / Honduras)), sequence (Q27743 whole entry, looked up): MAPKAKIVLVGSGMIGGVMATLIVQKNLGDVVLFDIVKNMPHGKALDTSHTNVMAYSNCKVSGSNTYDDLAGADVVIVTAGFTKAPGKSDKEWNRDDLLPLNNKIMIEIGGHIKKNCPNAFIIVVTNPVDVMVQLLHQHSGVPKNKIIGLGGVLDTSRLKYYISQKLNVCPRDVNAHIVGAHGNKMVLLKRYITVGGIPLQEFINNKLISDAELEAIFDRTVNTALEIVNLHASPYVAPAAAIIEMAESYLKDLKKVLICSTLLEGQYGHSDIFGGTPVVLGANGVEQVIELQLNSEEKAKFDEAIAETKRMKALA
Plasmodium falciparum protein kinase 6 (PK6, PF3D7_1337100), sequence (Q8IDW1 1-305): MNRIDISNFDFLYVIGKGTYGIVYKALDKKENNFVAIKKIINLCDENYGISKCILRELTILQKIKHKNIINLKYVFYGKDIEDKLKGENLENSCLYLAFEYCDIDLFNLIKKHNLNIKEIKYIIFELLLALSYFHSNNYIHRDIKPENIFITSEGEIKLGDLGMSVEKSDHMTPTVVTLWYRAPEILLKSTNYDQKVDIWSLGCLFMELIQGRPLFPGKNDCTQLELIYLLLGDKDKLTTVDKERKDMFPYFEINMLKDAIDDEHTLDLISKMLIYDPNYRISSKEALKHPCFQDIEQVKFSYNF
Calcium-dependent protein kinase 1 (Plasmodium falciparum (isolate 3D7)), sequence (P62344 whole entry, looked up): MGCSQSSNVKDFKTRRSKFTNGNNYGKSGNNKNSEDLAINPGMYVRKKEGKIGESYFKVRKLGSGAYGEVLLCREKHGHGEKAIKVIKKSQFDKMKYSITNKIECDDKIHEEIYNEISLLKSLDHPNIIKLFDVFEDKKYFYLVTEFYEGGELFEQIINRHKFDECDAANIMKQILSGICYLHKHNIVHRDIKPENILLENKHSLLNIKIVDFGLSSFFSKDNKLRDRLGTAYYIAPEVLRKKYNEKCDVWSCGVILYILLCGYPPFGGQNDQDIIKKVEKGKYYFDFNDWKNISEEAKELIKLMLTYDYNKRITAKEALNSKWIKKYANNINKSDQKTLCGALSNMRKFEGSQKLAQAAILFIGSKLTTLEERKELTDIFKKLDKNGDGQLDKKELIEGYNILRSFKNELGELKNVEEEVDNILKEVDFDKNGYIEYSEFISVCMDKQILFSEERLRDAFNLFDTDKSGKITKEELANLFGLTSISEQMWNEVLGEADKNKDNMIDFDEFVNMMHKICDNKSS

The inhibition is the change of the read-out against control, counted positive when it falls. With `O=C(c1ccc(-c2cccc(-c3nc4ccc(F)cc4[nH]3)c2)cc1)N1CCCCC1CN1CCC(O)C1` (stereo not drawn), the growth inhibition is -4% in experiment [1] and 91% (active) in experiment [4]. The inhibition was 11% in experiment [2] and -1% in experiment [3]. Moreover, the outcome in experiment [5], in experiment [6], in experiment [7] and in experiment [8] was inactive.

For `Cc1nc2ccc(F)cc2n1C1CCN(C(=O)Cc2ccc(F)c(F)c2)CC1`, the figures for the growth inhibition in experiment [1] and in experiment [4] were 99% (active) and 100% (active), respectively. Also, the inhibition in experiment [2] is 2%; in experiment [3] it was 0%. The outcome in experiment [5], in experiment [6], in experiment [7] and in experiment [8] was inactive.

Consider `COc1ccc(NC(=O)NC2CCN(CCCOc3cc(C)nc4ccccc34)CC2)cc1OC`, for which the growth inhibition in experiment [1] is 9%; in experiment [4], 97% (active). Moreover, the inhibition in experiment [2] is 3%; in experiment [3], 2%. Moreover, the outcome in experiment [5], in experiment [6], in experiment [7] and in experiment [8] was inactive.

`COc1cc(NC(=O)c2sc(-c3ccc(Cl)cc3)cc2NC(=O)N2CCCC2)ccc1OCCN1CCCC1`: the growth inhibition in experiment [1] was 61% (active); in experiment [4], 101% (active). For the same compound, the values for the inhibition in experiment [2] and in experiment [3] were 22% and 0%, respectively. Also, the outcome in experiment [5], in experiment [6], in experiment [7] and in experiment [8] was inactive.

`COc1ccc2nc3cc(Cl)ccc3c(Nc3ccc(O)c(CNC(C)C)c3)c2c1`: the growth inhibition in experiment [1] was 100% (active); in experiment [4], 102% (active). For the same compound, the figures for the inhibition in experiment [2] and in experiment [3] were 5% and -1%, respectively. For the same compound, the outcome in experiment [5], in experiment [6], in experiment [7] and in experiment [8] was inactive.

`O=C(/C=C/c1ccc(Cl)c(Cl)c1)N1CCC(CNCc2cccc3cc[nH]c23)CC1`: the results for the growth inhibition in experiment [1] and in experiment [4] were 14% and 85% (active), respectively. The inhibition in experiment [2] is 1%; in experiment [3], -2%. The result in experiment [5], in experiment [6], in experiment [7] and in experiment [8] was inactive.

With `CC(C)C[C@H]1C(=O)N[C@H](C2Cc3ccccc3C2)C(=O)N1[C@@H](C(=O)Nc1ccccc1OCc1ccccc1)c1ccc(F)cc1F`, the growth inhibition in experiment [1] is 67% (active); in experiment [4], 90% (active). Moreover, the inhibition in experiment [2] is 12%; in experiment [3], 5%. In addition, the outcome in experiment [5], in experiment [6], in experiment [7] and in experiment [8] was inactive.

For `Cc1ccc(Nc2nc(C)cc(Nc3cccc(NS(C)(=O)=O)c3)n2)cc1`, the growth inhibition was 8% in experiment [1] and 96% (active) in experiment [4]. Moreover, the inhibition in experiment [2] was -3%; in experiment [3], 0%. The result in experiment [5], in experiment [6], in experiment [7] and in experiment [8] was inactive.

For the compound `CN1CCc2ccc(NC(=O)Nc3cccc([N+](=O)[O-])c3)cc2C1`, the growth inhibition in experiment [1] was 3%; in experiment [4], 87% (active). For the same compound, the figures for the inhibition in experiment [2] and in experiment [3] were -5% and 0%, respectively. Also, the result in experiment [5], in experiment [6], in experiment [7] and in experiment [8] was inactive.

Turning to `Cn1ccnc1CNC(=O)c1ccc(-c2ccc(-c3nc4ccc(C(F)(F)F)cc4[nH]3)s2)cc1`, the values for the growth inhibition in experiment [1] and in experiment [4] were 43% and 101% (active), respectively. The inhibition was 40% in experiment [2] and 3% in experiment [3]. Also, the outcome in experiment [5], in experiment [6], in experiment [7] and in experiment [8] was inactive.

`Fc1ccc2nc(-c3ccc(-c4cccc(CN5CCN(CCN6CCOCC6)CC5)c4)cc3)[nH]c2c1`: the growth inhibition in experiment [1] was 100% (active); in experiment [4], 101% (active). Moreover, the inhibition in experiment [2] was 35%; in experiment [3] it was 4%. Besides, the result in experiment [5], in experiment [6], in experiment [7] and in experiment [8] was inactive.

On to `COc1ccc2ccc(F)c(CC(=O)N3CCOC(CNCc4cccc(-c5ccsc5)n4)C3)c2n1` (stereo not drawn), for which the growth inhibition in experiment [1] was 1%; in experiment [4], 92% (active). The results for the inhibition in experiment [2] and in experiment [3] were 1% and 3%, respectively. In addition, the outcome in experiment [5], in experiment [6], in experiment [7] and in experiment [8] was inactive.

As to `COC(=O)c1cccc(CNCc2cccc(-c3cccc(-c4nc5c(C)cccc5[nH]4)c3)c2)c1`, the growth inhibition in experiment [1] is 47%; in experiment [4], 101% (active). Further, the inhibition was -1% in experiment [2] and 3% in experiment [3]. The outcome in experiment [5], in experiment [6], in experiment [7] and in experiment [8] was inactive.

As for `CC(=O)Nc1nc(C(=O)Nc2cccc(-c3ccc(-c4nc5c(C)cccc5[nH]4)s3)c2)cs1`, the growth inhibition was 67% (active) in experiment [1] and 101% (active) in experiment [4]. Moreover, the inhibition was 14% in experiment [2] and -2% in experiment [3]. Further, the outcome in experiment [5], in experiment [6], in experiment [7] and in experiment [8] was inactive.

As for `COC(=O)c1ccc2c(c1)nc(Nc1cccc(F)c1)n2CC(O)c1ccccn1` (stereo not drawn), the growth inhibition is 96% (active) in experiment [1] and 99% (active) in experiment [4]. In addition, the inhibition was -7% in experiment [2] and -1% in experiment [3]. The result in experiment [5], in experiment [6], in experiment [7] and in experiment [8] was inactive.

Consider `O=S(=O)(Nc1cccc(CCN2CCC(N3CCCCC3)CC2)c1)c1ccc(Oc2ccccc2)nc1`, for which the growth inhibition in experiment [1] is -4%; in experiment [4], 99% (active). The inhibition in experiment [2] is 8%; in experiment [3] it was -2%. The outcome in experiment [5], in experiment [6], in experiment [7] and in experiment [8] was inactive.

In the case of `CCCSc1nc2c(c(=O)n1CCc1ccccc1)C1(CCCC1)Cc1ccccc1-2`, the growth inhibition in experiment [1] is 53% (active); in experiment [4], 99% (active). Besides, the figures for the inhibition in experiment [2] and in experiment [3] were 46% and -4%, respectively. The outcome in experiment [5], in experiment [6], in experiment [7] and in experiment [8] was inactive.

On to `COc1cccc2c(NN=Cc3ccc([N+](=O)[O-])cc3)ccnc12`, for which the figures for the growth inhibition in experiment [1] and in experiment [4] were 16% and 92% (active), respectively. For the same compound, the figures for the inhibition in experiment [2] and in experiment [3] were 25% and -3%, respectively. The result in experiment [5], in experiment [6], in experiment [7] and in experiment [8] was inactive.

With `CN(C)c1ccc(-c2ccc(C(=O)NC3CCN(Cc4cccc(C(F)(F)F)c4)CC3)s2)cc1`, the growth inhibition is 77% (active) in experiment [1] and 96% (active) in experiment [4]. In addition, the values for the inhibition in experiment [2] and in experiment [3] were 35% and 0%, respectively. In addition, the result in experiment [5], in experiment [6], in experiment [7] and in experiment [8] was inactive.

On to `CC(C)c1ccc(NC(=O)NCC2CCCN(CCCCCNC(=O)/C=C/c3ccc(Cl)c(Cl)c3)C2)cc1` (stereo not drawn), for which the figures for the growth inhibition in experiment [1] and in experiment [4] were 6% and 98% (active), respectively. Further, the inhibition is 87% (active) in experiment [2] and -13% in experiment [3]. In addition, the outcome in experiment [5], in experiment [6], in experiment [7] and in experiment [8] was inactive.

For `CCN(CC)CCCn1c(N)c(-c2nc3ccccc3[nH]2)c2nc(C#N)c(C#N)nc21`, the growth inhibition in experiment [1] was 99% (active); in experiment [4], 100% (active). Besides, the figures for the inhibition in experiment [2] and in experiment [3] were 8% and 2%, respectively. The outcome in experiment [5], in experiment [6], in experiment [7] and in experiment [8] was inactive.
